# In the library only some 0.71% were active in any assay of this set; here they are far more common.
# BLM helicase inh: blocks DNA unwinding by human BLM helicase; P54132; recombinant BLM DNA unwinding, fluorescence dequenching; Potency, µM (titrated, usually from 56.1 µM), actives largely listed as inhibitors; 0.2% of 350,000 active; also: nearly all actives have a fitted effect of over 35% in size
# Target sequence (P54132 whole entry, looked up): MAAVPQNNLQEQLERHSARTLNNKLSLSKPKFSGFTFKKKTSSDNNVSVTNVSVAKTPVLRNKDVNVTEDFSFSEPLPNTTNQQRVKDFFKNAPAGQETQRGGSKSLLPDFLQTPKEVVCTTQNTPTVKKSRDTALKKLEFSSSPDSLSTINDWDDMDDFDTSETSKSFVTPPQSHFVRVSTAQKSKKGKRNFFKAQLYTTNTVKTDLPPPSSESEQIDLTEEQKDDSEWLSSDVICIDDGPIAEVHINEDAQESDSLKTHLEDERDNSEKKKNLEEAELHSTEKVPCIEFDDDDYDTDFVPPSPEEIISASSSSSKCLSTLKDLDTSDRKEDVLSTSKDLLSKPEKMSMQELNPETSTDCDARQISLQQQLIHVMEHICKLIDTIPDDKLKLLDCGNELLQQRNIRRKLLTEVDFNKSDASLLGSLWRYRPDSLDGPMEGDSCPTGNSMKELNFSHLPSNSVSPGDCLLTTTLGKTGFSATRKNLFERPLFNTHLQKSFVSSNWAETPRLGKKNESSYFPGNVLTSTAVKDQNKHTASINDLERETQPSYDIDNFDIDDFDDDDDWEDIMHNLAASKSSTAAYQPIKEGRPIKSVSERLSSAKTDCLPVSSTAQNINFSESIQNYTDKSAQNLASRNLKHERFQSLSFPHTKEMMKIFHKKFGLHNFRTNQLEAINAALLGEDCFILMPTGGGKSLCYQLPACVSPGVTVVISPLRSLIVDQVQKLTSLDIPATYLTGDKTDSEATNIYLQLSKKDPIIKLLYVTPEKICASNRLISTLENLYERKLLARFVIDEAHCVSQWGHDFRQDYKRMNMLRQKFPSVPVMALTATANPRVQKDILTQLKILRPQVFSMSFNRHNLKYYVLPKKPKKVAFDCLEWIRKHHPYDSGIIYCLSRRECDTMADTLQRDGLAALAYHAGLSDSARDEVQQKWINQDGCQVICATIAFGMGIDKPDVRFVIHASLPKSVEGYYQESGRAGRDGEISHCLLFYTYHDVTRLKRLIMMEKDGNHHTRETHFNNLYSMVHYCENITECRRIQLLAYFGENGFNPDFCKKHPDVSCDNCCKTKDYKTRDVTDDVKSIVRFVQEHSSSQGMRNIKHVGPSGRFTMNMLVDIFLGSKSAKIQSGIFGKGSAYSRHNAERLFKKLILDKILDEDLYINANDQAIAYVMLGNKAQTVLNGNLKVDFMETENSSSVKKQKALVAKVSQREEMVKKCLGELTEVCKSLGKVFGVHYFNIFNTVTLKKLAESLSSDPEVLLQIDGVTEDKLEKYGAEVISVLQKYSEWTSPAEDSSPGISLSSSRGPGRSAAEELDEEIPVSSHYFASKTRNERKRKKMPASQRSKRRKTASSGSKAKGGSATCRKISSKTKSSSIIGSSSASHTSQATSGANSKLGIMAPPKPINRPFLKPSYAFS
# RGS12 GoLoco inh: blocks human Gai1 binding to RGS12 GoLoco peptide, red readout | P63096 | Gai1:RGS12 GoLoco peptide FP, rhodamine, 10 min | Potency, µM (highest dose often 61.6 µM), hits mostly inhibitors | 0.44% of 230,000 active; active = well fitted inhibition curve with a large enough effect, not every such curve was filed as active; inactive = no such curve, though single readings can be large or run the other way; also: nearly all actives have a fitted effect of over 30% in size
# TR SRC2 fluor cs: Texas Red fluorescence interference in TRb-SRC2 counter-screen | TRb/SRC2 Texas Red total fluorescence interference | Potency, µM (highest dose often 106 µM) | 0.29% of 280,000 active | AID 1479; active = well fitted curve in either direction with a large enough effect; inconclusive = small, poorly fitted or top-dose-only effect
#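 Flags fluorescent or light-absorbing compounds by total fluorescence, S + 2P, at 555 nm excitation and 632 nm emission. Mixture: 20 nM Texas Red SRC2 peptide, 0.6 uM human TRb LBD, 1 uM T3, 5% DMSO; compound exposure 5 h at ambient temperature.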
# ERG Ets-DNA blk: blocks human ERG Ets domain binding to DNA; P11308; fluorescence polarization, His-ERG Ets domain / labelled DNA; Potency, µM (series often up to 76.9 µM), hits mostly inhibitors; 0.028% of 370,000 active; AID 624246; active = well fitted inhibition curve with a large enough effect in the polarisation, with a control signal flat; inconclusive = small, poorly fitted or top-dose-only effect, or effect the other way, or a change in a side signal; inactive = no such curve, though single readings can be large or run the other way; the % refers to the polarisation;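 also: polarization taken with two DNA probes labelled with fluorescein and Texas red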
#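 His-tagged ERG Ets domain (1 uM in the protein solution; 300mM KCl, 50mM Tris-HCl, 1mM EDTA, 1mM DTT, pH 7.5) received compound, then a probe mix of 5 nM fluorescein-DNA and 100nM Texas-615-DNA. Fluorescence polarization was read for both dyes.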
# TRb SRC2 PPI: disrupts binding of human TR beta to SRC2 | TRbeta-SRC2 peptide binding, fluorescence polarization; receptor liganded with 1 µM T3 | AID 1469 | 0.065% of 280,000 active | Potency, µM (series often up to 106 µM), actives largely listed as inhibitors | P10828; also: nearly all actives have a fitted effect of over 50% in size
#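 TRb LBD 0.6 uM + Texas Red SRC2 peptide 20 nM, 1 uM T3, Tris buffer w/ 5% DMSO; compound pinned, 5 h RT; FP read ex 555/em 632; normalized to unbound and bound controls.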
# RECQ1 inh: blocks DNA unwinding by human RECQ1; P46063; RECQ1 DNA unwinding, red fluorescence kinetic read; Potency, µM (titrated, usually from 57.3 µM), hits mostly inhibitors; 0.54% of 240,000 active; AID 2549; also: nearly all actives have a fitted effect of over 30% in size
#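 50 nM RECQ1T1 preincubated 15 min with compound in Tris pH 8.0 buffer with MgCl2, DTT, Tween-20 and 2.5 ug/ml poly(dI-dC); started with 200 nM TAMRA/BHQ-2 forked duplex and 2 mM ATP. Unwinding read as fluorescence (525/598 nm), two reads 2 h apart.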
# A number is an active result; . = inactive; ? = inconclusive; / = no result shown; ! = not confirmed by another sample; [ ] = dose if it differs, or a comment. Unless noted, calls follow the shape of the dose curve; as a rule, active = well fitted curve in the direction sought with a large enough effect; inconclusive = small, poorly fitted or top-dose-only effect, or another doubt; inactive = no such curve, though single readings can be large; an effect the other way counts as inactive or inconclusive.
SMILES,BLM helicase inh,RGS12 GoLoco inh,TR SRC2 fluor cs,ERG Ets-DNA blk,TRb SRC2 PPI,RECQ1 inh
CCn1c(C)c(C2=CCN(S(=O)(=O)c3ccc(C)cc3)CC2)c2ccccc21,.,.,.,.,.,.
Cc1ccc(/C=N/N2C(=S)SC(C)(C)C2N(O)C(=O)Nc2ccc([N+](=O)[O-])cc2)cc1 (configuration not stated),.,.,.,.,.,31.6µM
Cc1cc(Nc2ccc(O)cc2)ccc1N,/,28µM,.,/,?,?
Cc1c(C(=O)OC(C)C(C)C[N+](C)(C)C)oc2ccccc12 (configuration not stated),.,14µM,.,.,.,.
c1ccc2sc(SSc3nc4ccccc4s3)nc2c1,.,10µM,.,/,.,.
CC1=CC(C#N)(C#N)C(C#N)(C#N)C(c2ccccc2)N1 (configuration not stated),.,32µM,.,/,.,.
Cc1cc(O)c(CN(C)C)c2c1C(=O)/C(=C/c1ccco1)O2,.,/,/,.,/,/
COC(=O)CCCC(=O)O,/,.[14.2 µM],/,/,/,/
COc1ccc(Cn2nnnc2C(c2cccs2)N2CCN(c3ccccc3)CC2)cc1 (configuration not stated),.,.,.,.,.,.
CCOc1ccc(NC(=O)C2CCC(CNS(=O)(=O)c3ccc(Br)s3)CC2)cc1 (configuration not stated),.,/,.,.,.,/
Clc1ccccc1-c1ccc2ncnc(NC3CCNCC3)c2c1,.,.,/,/,/,.
CN(C)/C=C1\C=C2C(=O)c3ccccc3N2C1=O,.,13µM,.,?,.,?
Cc1ccc(NC(=O)CSc2nc(NS(=O)(=O)c3ccccc3)cc(=O)[nH]2)cc1,?,.,.,.,.,?
COC(=O)N/N=C/c1cc(N=Nc2ccccc2)ccc1O,.,.,.,.,.,.
O=c1[nH]c(=O)c2[nH]cnc2[nH]1,/,/,.,/,.,/
Cc1ccc(S(=O)(=O)NCc2ccc3c(c2)cc(C)n3C)cc1,.,.,45µM[fluorescent],7.1µM,?,.
CSC1=NC2C(N1)N(C)C(=O)N2C (configuration not stated),.,16µM,.,.,.,.
CC1=C(c2ccc(C)c(C)c2)S(=O)(=O)N=C1N1CCC(C(=O)N2CCCCC2)CC1,.,/,562µM[quencher],.,.,/
O=C(N/N=C/c1cccnc1)/C(=C\c1cccs1)NC(=O)c1ccccc1,.,.,.,.,.,.
CCCCCc1ccc(N)cc1,/,/,.,/,.,/
Cn1cc(S(=O)(=O)c2cccc(Cl)c2)c(=O)c2cc(F)c(N3CCN(c4ccccc4)CC3)cc21,.,/,158µM[quencher],.,.,/
COc1cc(/C=N/N2C(=O)C3C4c5ccccc5C(c5ccccc54)C3C2=O)ccc1O (configuration not stated),.,.,0.89µM[quencher],.,.,.
Cc1ccc(NC(=O)CSc2nc(C)c(Cc3ccccc3)c(=O)[nH]2)cc1C,.,.,40µM![quencher],.,?,.
CCOc1cc(C=O)cc(N=Nc2cccc([N+](=O)[O-])c2)c1O,.,/,/,.,/,/
COc1ccc(OC)c(Nc2nc(NCc3ccco3)c3ccccc3n2)c1,28µM,/,/,.,/,/
SMILES,BLM helicase inh,RGS12 GoLoco inh,TR SRC2 fluor cs,ERG Ets-DNA blk,TRb SRC2 PPI,RECQ1 inh
O=C(Cn1cnc2c(nc3n2CCCCC3)c1=O)Nc1ccc(F)c(Cl)c1,.,/,18µM[quencher],.,.,/
O=C(C1CCN(S(=O)(=O)c2cccc3nonc23)CC1)N1CCN(c2cccc(Cl)c2)CC1,.,/,.,.,.,/
O=S(=O)(Nc1cc(Sc2ncn[nH]2)c(O)c2ccccc12)c1ccccc1,28.2µM,.,.,.,?,.
Clc1ccc(CSc2ncnc3c2ncn3[C@@H]2CCCCO2)cc1,/,.[14.2 µM],/,/,/,/
COc1cc2c(cc1O)CCC1C2CC[C@]2(C)[C@@H](O)CC[C@@H]12 (some centres not stated),/,.,.,/,.,.
C[C@]12CC[C@@H]3c4ccc(O)cc4CC[C@H]3[C@@H]1CCC2OC(=O)CCC1CCCC1 (some centres not stated),.,.,.,/,.,/
COc1ccc2oc(-c3ccccc3)c(OC)c(=O)c2c1,.,.,.,/,.,.
Cc1ccc2nc(/C(C#N)=C/c3ccc(O)c(O)c3)[nH]c2c1,20µM,/,/,.,/,/
CN(C)S(=O)(=O)N1C(=O)c2ccccc2C1=O,.,.,.,.,.,.
COC(=O)C1=C(C)N(Cc2ccccc2)C2=C3C(=O)CCCC3[C@@](O)(C(=O)OC)C(=O)N2C1c1ccccc1 (some centres not stated),.[12.4 µM],/,?,/,.[11.2 µM],.[11.5 µM]
Cc1nc(N=Nc2cc([N+](=O)[O-])ccc2Cl)c(COP(=O)(O)O)c(C=O)c1O,.,/,?,/,.,28µM
CCCS(=O)(=O)N1CC(=O)N(c2ccc(Cl)cc2C)C(C)(C(=O)NC2CCCC2)C1 (configuration not stated),.,/,28.2µM[quencher],.,.,/
N#CC1=C(N)OC2=C(CCC/C2=C/c2ccoc2)C1c1ccoc1 (configuration not stated),.,.,.,/,.,22µM
Cc1ccc(-c2nc3ncccc3o2)cc1NC(=O)COc1ccc(C(C)C)cc1,.,/,.,.,.,/
C[C@]12CC[C@@H]3c4ccc(O)cc4CC[C@H]3[C@H]1CC[C@H]2O,/,/,.,/,.,/
NC(=O)NOC[C@@H]1NC(=O)NC1=O,/,.[14.2 µM],/,/,/,/
